The results in this text go back to PubChem BioAssay AID1508600 (Functional Genomics Laboratory (NCATS/FGL), 2020).

Among all 53,000 sequences or so, about 3,700 (7%) were called active. This is one part of a sample in which actives are shown more often than they occur.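 The calls were made as follows: active = gene knockdowns whose robust z-score for IL-1 alpha signal is at least 2 or at most -2, so actives lie on both sides; inactive = the rest.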

A short description of this experiment: Components of the Cytosolic LPS Sensing Pathway: Gene Identification via Genome-wide siRNA Screen.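 Also: robust z of the log signal after scaling to non-targeting control siRNA wells of the plate.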 The settings on record: RAW264.7 macrophages, IL-1a HTRF, actives lie on both sides, screened at 100 nM (by protocol), cells primed 5 h with Pam3CSK4 first. The essentials:
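RAW264.7; siRNA 100 nM final, RNAiMAX, 48h 37 degrees C; Pam3CSK4 5 h; LipidA + TransIT-TKO 24 h; IL-1a HTRF; CellTiter-Glo viability; robust z vs negative-control median.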
In the case of CAUUUACAUUCUUAUUACCTT against Olfr473, the z-score is -1.43 (inactive).

For the sequence GGAGUUUGACUCAAUAUCATT against Napb, the z-score is 1.24 (inactive).

For GGAAACUUUUACUUCACAGTT against P3h1, the z-score was -0.322 (inactive).

In the case of GGUUUGGCAAACAUUUCAUTT against Akr1c20, the z-score was 2.02 (active).

Take GGGACUAUUCCUCCAGAGUTT against Cast: the z-score is -0.439 (inactive).

Regarding GGGAAGAAAUAUGUUAGAUTT against Pip4p2, the z-score is 0.92 (inactive).

Turning to CGACCCUCUAAGGAUAUGCTT against Zfp456, the z-score is 1.01 (inactive).

For GGUAAAUCAAAUCACUGCCTT against Slamf1, the z-score is 0.316 (inactive).

Take CCUAUCGAGUGAAAGUAAATT against Abcg2: the z-score was -0.304 (inactive).

On to GGGCCUGUAAUGGUGUACATT against B230317F23Rik, for which the z-score is 2.56 (active).

For the sequence GGUCCUUCGUAGUUGUGGUTT against Sp110, the z-score is 1.33 (inactive).

For the sequence GGAAGUAUCGAGAUUCAUGTT against Pitpnm3, the z-score is 0.0165 (inactive).

For GGAAUGUGAAGAAGAAAUUTT against Dnttip2, the z-score is 2.03 (active).

For AACACGGCUCUAGCCAAUCTT against Ypel4, the z-score is -1.25 (inactive).

On to CCAUUGACACCUUAAAUAUTT against Cnot3, for which the z-score is 0.131 (inactive).

For GGAGCUUUUAAGAAUGUGGTT against Ireb2, the z-score was -1.57 (inactive).

For GGCAAGUCUUUAAAAGUCCTT against Xrcc2, the z-score is -1.48 (inactive).

GGAUGACCAAGAAUGGGAATT against Dap: the z-score is 0.341 (inactive).

Take CGUCACUGAUGUGGCUUUUTT against Plpp6: the z-score was 0.755 (inactive).

Take GGAUGCAGAUGUACAACUCTT against Slc25a28: the z-score was 2.17 (active).

With CCCGAAUUGACAACAUCGUTT against Olfr855, the z-score was 0.566 (inactive).

In the case of GGUACCUUAAACUCAUGAATT against Ifnb1, the z-score was 0.773 (inactive).

For the sequence GGAUUGUAAUAAUGGAGCCTT against H2-M10.4, the z-score is 2.94 (active).

In the case of GCCAAAUGAACUAGCAAUATT against Golm1, the z-score is 0.0585 (inactive).

As for GGCAAUAAUAAAUAGCACCTT against Homer1, the z-score is 0.8 (inactive).

Take GCAGAAAUGUCCAUCCAAATT against Sprr2k: the z-score was 2.36 (active).

Consider GGAGUAUGCGUACCUGAAGTT against Nr0b2, for which the z-score is -0.903 (inactive).

Turning to CGGAUACCUAGAGUGCAUCTT against Zfp42, the z-score is 0.725 (inactive).

Turning to GGUGGUACGCAAUCAAAAGTT against Galnt17, the z-score is 2.46 (active).

For the sequence GGUGGCCAUCAAGAAGAUATT against Mapk7, the z-score is -0.749 (inactive).

Consider GGACAAUCCGAACAUCAAATT against Sval1, for which the z-score was -0.403 (inactive).

In the case of CGCAUUUCGAAUAAAGACATT against Mettl22, the z-score is -0.546 (inactive).

On to GCGGGCCAUAAAGAGACAUTT against Timm17a, for which the z-score is -0.164 (inactive).

On to GGAAGAAAUGUACAAACUGTT against Spg21, for which the z-score was 1.63 (inactive).

Consider GGAAGGAAGAAGACAAUAATT against Nudt16l1, for which the z-score is -0.438 (inactive).

As to GGUUUGUGGAUGACAACGGTT against Mtf1, the z-score was 0.216 (inactive).

For GGUAACGAUGCUGGAAUUCTT against Sdcbp, the z-score was 4.37 (active).

With GGAUUUGGAUUUGGAUUUUTT against Tsc22d3, the z-score was 0.387 (inactive).

Take GGAAGAGUGCGUUUACCUUTT against Rrp12: the z-score was 0.388 (inactive).

Regarding CCUGCCUAGAUGUUUCAGCTT against Ifna13, the z-score was -0.196 (inactive).

For GUAAGGUAUUCAGUGACCUTT against Olfml2a, the z-score was -2.23 (active).

With GGCUGCCUAUCCCUAAACUTT against Cpt2, the z-score is -0.625 (inactive).

As for GGUCAACUCCUUUAUGAGCTT against Apoa4, the z-score is -0.238 (inactive).

Consider GGGAGAUUAAUCAAGAACUTT against Ccnc, for which the z-score was 0.809 (inactive).

Consider CGUGUUGUACUACGUAUAUTT against Abtb1, for which the z-score is -0.172 (inactive).

For CCUAGAGAUUGGUAUGUACTT against Tmem132e, the z-score was -2.1 (active).

As for GGAAACCUGAUACUAACAATT against Afmid, the z-score was -1.88 (inactive).

In the case of GGCUCACCUGAUACACUUUTT against Ramp2, the z-score is 0.707 (inactive).

Turning to CCUAAGGCAAUCCCUAUUGTT against Gprasp1, the z-score was -0.424 (inactive).

Take GGAGUCCUAAAGAGUUCUATT against Slc11a1: the z-score was 0.723 (inactive).

Consider GGCUGACAGUAACAAGUGGTT against Fignl1, for which the z-score is 3.72 (active).

Turning to CCACUGCACUGUAAAUCAATT against Glrx5, the z-score is -1.41 (inactive).

Consider GCAGAUUGCUCAGAUUACCTT against Brip1, for which the z-score was 0.407 (inactive).

Consider CGGCCUUCUCUACAAAUCATT against Rbfa, for which the z-score is 0.816 (inactive).

Turning to GGCAUUUUUCGGAUUGACATT against Mmp27, the z-score was -0.807 (inactive).

Consider GGUACAUGAAGAAAAGUAATT against Lrrc19, for which the z-score is -0.243 (inactive).

For the sequence CCGUAGCGAGACUUACAUCTT against Asic3, the z-score was 1.88 (inactive).

For the sequence GGAAGACGAAGAGUUUGGATT against Aqp5, the z-score was 2.37 (active).

As for GGAGGAGAGGUACAAGAUGTT against Pcyt2, the z-score was -0.804 (inactive).

As to GGCACUGAAGGAGAACCUGTT against Rbbp8nl, the z-score is -0.336 (inactive).

With GCUCCUAUGCAAACAUUGCTT against Olfr1390, the z-score was 0.489 (inactive).

Regarding GGCUUUCCGCGCUAUUGAUTT against Pcmtd2, the z-score was -0.027 (inactive).

On to CCCUGAAGGCUUACUUUUUTT against Cfap299, for which the z-score is -0.231 (inactive).

GGCUAAAACACUUAUCAAUTT against Poteg: the z-score was -2.32 (active).

For “GGAAAAUUCAUCCUUAGUATT against Wdr61”, the z-score was -0.086 (inactive).

As to GGGCAAUUUGGACUGUUUUTT against Jam3, the z-score was -0.973 (inactive).

For GGAAGAAACGGAGACUCAATT against Dpf1, the z-score is 0.052 (inactive).

GGAGAUUUUGGUGGCUAUUTT against Uqcrfs1: the z-score is -1.1 (inactive).

For the sequence GGUGUCUUUACGUCUCCCATT against Neto1, the z-score was -2.56 (active).

GCAACAAUGUGGUUCCUAUTT against Rab11a: the z-score was 0.616 (inactive).

With GGCUAGAGAAAUAGUGUUGTT against Reep1, the z-score was 0.218 (inactive).

As for CCAGUAAGUUGCAUUCGAATT against Defb8, the z-score is 0.675 (inactive).

For the sequence GGAGCUUAGCCUCUGUAUGTT against Gatd3a, the z-score is -0.86 (inactive).

For GCUUCAACAUGCUUUGUUUTT against A430010J10Rik, the z-score is -0.555 (inactive).

Turning to GCUGCACGAUGCAUGGUUUTT against Asic3, the z-score was 1.43 (inactive).

GCGCAAACAACACAUCGUCTT against Ccpg1: the z-score is 0.503 (inactive).

For GGCCCUCCCAAAUCAUUUGTT against Slc30a6, the z-score is 0.188 (inactive).

On to GGAAAACAAGAGAAGGCGCTT against Pom121, for which the z-score was 0.361 (inactive).

As to GGACACUGUACUCAAACCUTT against Cntnap5b, the z-score is -2.86 (active).

As for GUUUGAGUCUGGAGACGUGTT against Commd4, the z-score is 0.917 (inactive).

Regarding GCCGUAUCACCCUAAACUATT against Pxylp1, the z-score was 2.05 (active).

Take GCAAAACCAUUUCGAAACATT against Slc41a3: the z-score was 0.363 (inactive).

As to CCUUAGUAACAGCACUAGCTT against Lrfn2, the z-score is -0.228 (inactive).

Turning to GGAUCCUCUUCUAUCUUUATT against Pycr1, the z-score is -1.27 (inactive).

In the case of GGGAGACCCAAUGUCAUCATT against Dtx3, the z-score was -1.25 (inactive).

As to GCCAUUUGUCCACAAAAUGTT against Ces2g, the z-score is -2.06 (active).

With GGCAAGAAAUUCUUCAGCATT against St8sia3, the z-score is -1.38 (inactive).

On to GGCACUUCAAGGAGUUUUUTT against Lig4, for which the z-score is 3.25 (active).

GGAAAAAUUCGAGGGACUGTT against Rcan2: the z-score was 1.12 (inactive).

For the sequence GGAGAUUGUGAGAGCCAUGTT against Kcnab3, the z-score was -0.753 (inactive).

Regarding GGUGUACCAGAAUGAGAAGTT against Akr1b3, the z-score is 0.611 (inactive).

As to GGGUGUAUUACCUCUCUCUTT against Pygl, the z-score is 2.12 (active).

On to GGCUCUCAUCCAUCUCCUUTT against Olfr715, for which the z-score was -1.79 (inactive).

As to GGACUCAAAUGUGAUGCAUTT against Prkcq, the z-score was -0.718 (inactive).

As for CCUAGUUUGGUGAUGAUGUTT against Atg10, the z-score is -0.262 (inactive).

Take GGAGCUGAUGGUUGAAUGUTT against Ehbp1: the z-score was 0.177 (inactive).

As for CCCUAACAAACCCUAUUAUTT against Kdm6b, the z-score was -1.49 (inactive).

Regarding GGCAGAACCCUUUGAUGACTT against Fos, the z-score was -0.0931 (inactive).

Turning to GGCACUUAAGUAUUCUUCATT against Wac, the z-score is -0.412 (inactive).

As to “GGAUGCUGUAACACUUUAUTT against Bcl6”, the z-score was 3.31 (active).

For GGCUAAAGCGAAAAAAAAGTT against Msl3, the z-score is -0.114 (inactive).

For the sequence GGAAGAUUGAAAUAGGCGATT against Mecom, the z-score is -1.25 (inactive).

Consider GGUUAAUAUUAGCAUCGUCTT against Zdhhc23, for which the z-score is 0.908 (inactive).

In the case of CCAAUUGGAAGAAUCCAGGTT against Gsdmc3, the z-score is -0.542 (inactive).

As for GGAGCUUUCUCAGAGGUGUTT against Camk1g, the z-score is -1.47 (inactive).

Regarding GGUAAAUUCAACUGGAAGGTT against Lyar, the z-score was 0.194 (inactive).

On to GGUGAUUCACAUAACAGGCTT against Npas3, for which the z-score is 2.05 (active).

As for GGAAGGACAGACAGACAAGTT against Pxt1, the z-score was 0.165 (inactive).
